# Results reported in ChEMBL document CHEMBL1201862, “PubChem BioAssay data set” (2004).
# Hit rate of the full screen: of about 41,000 sequences, about 2,700 (6.6%) were called active. Cut-off read from the data, not from the text of the source: active = GI50 up to about 1.1 µM and inactive = higher. These entries were drawn from the full list. Potency and affinity values are given separately.
# Tested on: BT-549
row,Substance,GI50 [µM]
1,"[Bis(aminomethyl)tetramethylenesilane]dichloropaltinum(II), CHEMBL2146205",8.85
2,"[Bis(aminomethyl)pentamethylenesilane]tetrachloropaltinum(IV), CHEMBL2146204",5.71
3,"CISPLATIN, CHEMBL11359",3.73
4,"[Bis(aminomethyl)dimethylsilane]tetrachloroplatinum(IV), CHEMBL2146190",16.4
5,"[Bis(aminomethyl)tetramethylenesilane]tetrachloropaltinum(IV), CHEMBL2146189",4.99
6,"[Bis(aminomethyl)pentamethylenesilane]dichloropaltinum(II), CHEMBL2146202",16.6
